Measurements from the supplement of paper PMC10849652.
Of roughly 7,900 targets only a part is listed; those with a hit were picked by preference. About 0.6% of all pairs of compound and target were hits.

How the values were obtained:
Test in all cases: log2 fold change, soluble protein after heating vs DMSO (PISA); higher = thermal stabilisation; K562 cells, 10 uM, 30 min; active = over 0.2 and 3.5 SD of the protein, either way, in both replicates (recomputed)
[1] = compound: CS(=O)(=O)c1ccc(-c2cnc(N)c(C(=O)Nc3ccccc3)n2)cc1
How it was run: (§1)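 K562 cells at 2×10^6 cells/mL were given 10 μM compound for 30 min. Aliquots then went through 3 min of heating across 48°C-58°C, were pooled, and were extracted in PBS with 0.5% NP-40 at 4°C, and the supernatant after 21,000xg for 90 min was quantified by TMTpro 16plex LC-MS/MS with channel sums equalised. Thermal stability relative to control samples, from duplicates, is given as log2 fold change.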

crizotinib = compound: C[C@@H](Oc1cc(-c2cnn(C3CCNCC3)c2)cnc1N)c1c(Cl)ccc(F)c1Cl [crizotinib]
How it was run: as §1

[2] = compound: C[C@@H]1COCCN1C2=NC(=NC(=C2)C3(CC3)S(=O)(=O)C)C4=C5C=CNC5=CC=C4
How it was run: as §1

[3] = compound: C[C@H](C1=CC=C(C=C1)C(=O)NC2=C3C=CNC3=NC=C2)N
How it was run: as §1

duvelisib = compound: C[C@H](Nc1ncnc2nc[nH]c12)c1cc2cccc(Cl)c2c(=O)n1-c1ccccc1 [duvelisib]
How it was run: as §1

gandotinib = compound: Cc1cc(Nc2cc(CN3CCOCC3)c3nc(C)c(Cc4ccc(Cl)cc4F)n3n2)n[nH]1 [gandotinib]
How it was run: as §1

tozasertib = compound: Cc1cc(Nc2cc(N3CCN(C)CC3)nc(Sc3ccc(NC(=O)C4CC4)cc3)n2)n[nH]1 [tozasertib]
How it was run: as §1

[4] = compound: Cc1cc(SCc2sc(-c3ccc(C(F)(F)F)cc3)nc2C)ccc1OCC(=O)O
How it was run: as §1

doramapimod = compound: Cc1ccc(-n2nc(C(C)(C)C)cc2NC(=O)Nc2ccc(OCCN3CCOCC3)c3ccccc23)cc1 [doramapimod]
How it was run: as §1

ispinesib = compound: Cc1ccc(C(=O)N(CCCN)[C@@H](c2nc3cc(Cl)ccc3c(=O)n2Cc2ccccc2)C(C)C)cc1 [ispinesib]
How it was run: as §1

bafetinib = compound: Cc1ccc(NC(=O)c2ccc(CN3CC[C@H](N(C)C)C3)c(C(F)(F)F)c2)cc1Nc1nccc(-c2cncnc2)n1 [bafetinib]
How it was run: as §1

[5] = compound: Cc1cccc(CC(=O)N2CCc3c2ccc(-c2cn(C)c4ncnc(N)c24)c3F)n1
How it was run: as §1

nilotinib = compound: Cc1cn(-c2cc(NC(=O)c3ccc(C)c(Nc4nccc(-c5cccnc5)n4)c3)cc(C(F)(F)F)c2)cn1 [nilotinib]
How it was run: as §1

[6] = compound: Cc1nc(Nc2n[nH]c3c2CN(C(=O)N[C@H](CN(C)C)c2ccccc2)C3(C)C)c2sccc2n1
How it was run: as §1

dasatinib = compound: Cc1nc(Nc2ncc(C(=O)Nc3c(C)cccc3Cl)s2)cc(N2CCN(CCO)CC2)n1 [dasatinib]
How it was run: as §1

[7] = compound: Cc1ncc(-c2ccnc(Nc3ccc(S(C)(=O)=O)cc3)n2)n1C(C)C
How it was run: as §1

[8] = compound: Cn1cc(-c2ccc3c(c2)CCN3C(=O)Cc2cccc(C(F)(F)F)c2)c2c(N)ncnc21
How it was run: as §1

[9] = compound: Cn1cc(-c2ccc3nnc(C(F)(F)c4ccc5ncccc5c4)n3n2)cn1
How it was run: as §1

tipifarnib = compound: Cn1cncc1[C@@](N)(c1ccc(Cl)cc1)c1ccc2c(c1)c(-c1cccc(Cl)c1)cc(=O)n2C [tipifarnib]
How it was run: as §1

mubritinib = compound: FC(F)(F)c1ccc(/C=C/c2nc(COc3ccc(CCCCn4ccnn4)cc3)co2)cc1 [mubritinib]
How it was run: as §1

Measured: log2 fold change

PTRHD1 (UniProt Q6GMV3)
Chain of UniProt Q6GMV3 (Q6GMV3 whole entry, looked up): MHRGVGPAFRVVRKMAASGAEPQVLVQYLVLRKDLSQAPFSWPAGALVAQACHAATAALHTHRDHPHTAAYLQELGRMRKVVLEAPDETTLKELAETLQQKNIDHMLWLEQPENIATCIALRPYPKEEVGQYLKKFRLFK
active: [9] 0.332
inactive: [1] 0.003 | crizotinib 0.006 | [2] 0.184 | [3] -0.097 | duvelisib 0.18 | gandotinib 0.08 | tozasertib 0.037 | [4] 0.022 | doramapimod -0.036 | ispinesib 0.225 | bafetinib -0.067 | [5] 0.024 | nilotinib 0.08 | [6] -0.032 | dasatinib -0.007 | [7] -0.061 | [8] 0.111 | tipifarnib 0.028 | mubritinib 0.043

PRPF38A (UniProt Q8NAV1)
Chain of UniProt Q8NAV1 (Q8NAV1 whole entry, looked up): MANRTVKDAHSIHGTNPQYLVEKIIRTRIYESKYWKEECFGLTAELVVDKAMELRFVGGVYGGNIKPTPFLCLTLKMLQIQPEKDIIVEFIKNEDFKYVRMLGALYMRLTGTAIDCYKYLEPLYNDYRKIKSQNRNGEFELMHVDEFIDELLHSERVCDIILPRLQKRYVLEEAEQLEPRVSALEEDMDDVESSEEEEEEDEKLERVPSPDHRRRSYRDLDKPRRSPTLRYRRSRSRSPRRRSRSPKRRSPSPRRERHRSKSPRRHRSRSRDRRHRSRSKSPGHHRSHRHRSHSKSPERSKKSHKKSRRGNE
active: [6] -0.871
inactive: [1] -0.029 | crizotinib 0.018 | [2] 0.017 | [3] 0.009 | duvelisib 0.037 | gandotinib -0.042 | tozasertib -0.071 | [4] 0.017 | doramapimod 0.006 | ispinesib -0.024 | bafetinib 0.048 | [5] 0.025 | nilotinib -0.006 | dasatinib -0.033 | [7] -0.073 | [8] -0.011 | [9] -0.08 | tipifarnib 0.036 | mubritinib 0.201

PFDN1 (UniProt O60925)
Chain of UniProt O60925 (O60925 whole entry, looked up): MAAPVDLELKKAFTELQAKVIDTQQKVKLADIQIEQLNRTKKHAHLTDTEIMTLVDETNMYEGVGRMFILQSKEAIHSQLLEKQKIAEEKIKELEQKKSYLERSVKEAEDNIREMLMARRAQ
inactive: [1] 0.018 | crizotinib 0.069 | [2] 0.264 | [3] -0.115 | duvelisib 0.175 | gandotinib 0.029 | tozasertib 0.072 | [4] 0.081 | doramapimod 0.018 | ispinesib 0.277 | bafetinib 0.038 | [5] -0.041 | nilotinib 0.012 | [6] 0.026 | dasatinib 0.076 | [7] -0.023 | [8] 0.153 | [9] 0.328 | tipifarnib -0.061 | mubritinib 0.039

POLD3 (UniProt Q15054)
Chain of UniProt Q15054 (Q15054 whole entry, looked up): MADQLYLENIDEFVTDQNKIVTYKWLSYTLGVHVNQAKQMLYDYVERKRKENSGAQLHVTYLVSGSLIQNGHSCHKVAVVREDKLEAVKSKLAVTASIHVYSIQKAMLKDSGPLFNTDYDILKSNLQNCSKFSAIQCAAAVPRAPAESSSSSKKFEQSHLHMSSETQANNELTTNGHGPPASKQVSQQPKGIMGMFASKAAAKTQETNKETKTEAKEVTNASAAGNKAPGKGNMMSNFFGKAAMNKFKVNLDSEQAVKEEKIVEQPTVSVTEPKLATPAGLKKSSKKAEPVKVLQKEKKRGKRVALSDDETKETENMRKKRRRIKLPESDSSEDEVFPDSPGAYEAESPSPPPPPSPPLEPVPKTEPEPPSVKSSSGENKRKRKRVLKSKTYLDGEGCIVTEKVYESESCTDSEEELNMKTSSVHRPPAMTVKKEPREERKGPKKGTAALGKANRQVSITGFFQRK
inactive: [1] 0.177 | crizotinib -0.055 | [2] 0.155 | [3] -0.076 | duvelisib 0.018 | gandotinib -0.049 | tozasertib 0.048 | [4] 0.008 | doramapimod -0.012 | ispinesib -0.123 | bafetinib 0.846 | [5] 0.058 | nilotinib -0.014 | [6] -0.052 | dasatinib -0.068 | [7] 0.096 | [8] 0.028 | [9] 0.044 | tipifarnib -0.01 | mubritinib 0.024

PTPA (UniProt Q15257)
Chain of UniProt Q15257 (Q15257 whole entry, looked up): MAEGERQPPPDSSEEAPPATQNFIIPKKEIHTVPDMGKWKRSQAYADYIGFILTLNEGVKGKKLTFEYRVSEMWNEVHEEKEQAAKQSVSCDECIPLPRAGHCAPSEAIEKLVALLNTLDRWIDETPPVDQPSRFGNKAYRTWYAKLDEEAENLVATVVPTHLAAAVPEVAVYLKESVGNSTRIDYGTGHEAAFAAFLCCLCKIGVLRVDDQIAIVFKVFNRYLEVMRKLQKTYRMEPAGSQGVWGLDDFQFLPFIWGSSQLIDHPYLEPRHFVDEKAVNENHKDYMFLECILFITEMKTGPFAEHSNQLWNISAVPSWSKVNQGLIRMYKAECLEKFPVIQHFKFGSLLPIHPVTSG
inactive: [1] -0.001 | crizotinib 0.028 | [2] 0.074 | [3] -0.117 | duvelisib 0.052 | gandotinib -0.037 | tozasertib 0.024 | [4] 0.013 | doramapimod -0.001 | ispinesib 0.091 | bafetinib -0.038 | [5] 0.011 | nilotinib -0.014 | [6] 0.012 | dasatinib -0.014 | [7] -0.002 | [8] 0.034 | [9] 0.03 | tipifarnib 0.013 | mubritinib 0.028

PRCP (UniProt P42785)
Chain of UniProt P42785 (P42785 whole entry, looked up): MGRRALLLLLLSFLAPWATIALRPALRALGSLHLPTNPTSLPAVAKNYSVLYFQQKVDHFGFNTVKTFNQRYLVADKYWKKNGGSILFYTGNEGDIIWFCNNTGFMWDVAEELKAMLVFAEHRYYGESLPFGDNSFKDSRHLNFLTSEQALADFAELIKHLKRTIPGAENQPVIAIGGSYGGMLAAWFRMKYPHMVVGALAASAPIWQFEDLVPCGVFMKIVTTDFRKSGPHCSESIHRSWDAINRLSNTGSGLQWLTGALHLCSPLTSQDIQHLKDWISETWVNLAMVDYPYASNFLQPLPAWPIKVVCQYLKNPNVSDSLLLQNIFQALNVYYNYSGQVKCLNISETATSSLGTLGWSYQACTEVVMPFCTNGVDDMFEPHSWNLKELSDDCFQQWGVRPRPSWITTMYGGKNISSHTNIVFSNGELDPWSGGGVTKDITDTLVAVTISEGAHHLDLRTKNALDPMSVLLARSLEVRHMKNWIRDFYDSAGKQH
inactive: [1] 0.012 | crizotinib -0.078 | [2] -0.088 | [3] -0.037 | duvelisib 0.045 | gandotinib 0.006 | tozasertib 0.036 | [4] -0.037 | doramapimod -0.034 | ispinesib -0.096 | bafetinib -0.209 | [5] -0.018 | nilotinib 0.011 | [6] 0.009 | dasatinib -0.021 | [7] -0.009 | [8] 0.02 | [9] 0.008 | tipifarnib 0.055 | mubritinib 0.057

PRKACB isoform 2 (UniProt P22694)
active: [6] 0.647
inactive: [1] -0.009 | crizotinib -0.145 | [2] 0.033 | [3] -0.039 | duvelisib 0.009 | gandotinib -0.091 | tozasertib -0.02 | [4] 0.047 | doramapimod 0.028 | ispinesib -0.043 | bafetinib -0.06 | [5] 0.04 | nilotinib -0.021 | dasatinib -0.021 | [7] -0.037 | [8] -0.013 | [9] -0.004 | tipifarnib -0.144 | mubritinib 0.051

PARG (UniProt Q86W56)
Chain of UniProt Q86W56 (Q86W56 whole entry, looked up): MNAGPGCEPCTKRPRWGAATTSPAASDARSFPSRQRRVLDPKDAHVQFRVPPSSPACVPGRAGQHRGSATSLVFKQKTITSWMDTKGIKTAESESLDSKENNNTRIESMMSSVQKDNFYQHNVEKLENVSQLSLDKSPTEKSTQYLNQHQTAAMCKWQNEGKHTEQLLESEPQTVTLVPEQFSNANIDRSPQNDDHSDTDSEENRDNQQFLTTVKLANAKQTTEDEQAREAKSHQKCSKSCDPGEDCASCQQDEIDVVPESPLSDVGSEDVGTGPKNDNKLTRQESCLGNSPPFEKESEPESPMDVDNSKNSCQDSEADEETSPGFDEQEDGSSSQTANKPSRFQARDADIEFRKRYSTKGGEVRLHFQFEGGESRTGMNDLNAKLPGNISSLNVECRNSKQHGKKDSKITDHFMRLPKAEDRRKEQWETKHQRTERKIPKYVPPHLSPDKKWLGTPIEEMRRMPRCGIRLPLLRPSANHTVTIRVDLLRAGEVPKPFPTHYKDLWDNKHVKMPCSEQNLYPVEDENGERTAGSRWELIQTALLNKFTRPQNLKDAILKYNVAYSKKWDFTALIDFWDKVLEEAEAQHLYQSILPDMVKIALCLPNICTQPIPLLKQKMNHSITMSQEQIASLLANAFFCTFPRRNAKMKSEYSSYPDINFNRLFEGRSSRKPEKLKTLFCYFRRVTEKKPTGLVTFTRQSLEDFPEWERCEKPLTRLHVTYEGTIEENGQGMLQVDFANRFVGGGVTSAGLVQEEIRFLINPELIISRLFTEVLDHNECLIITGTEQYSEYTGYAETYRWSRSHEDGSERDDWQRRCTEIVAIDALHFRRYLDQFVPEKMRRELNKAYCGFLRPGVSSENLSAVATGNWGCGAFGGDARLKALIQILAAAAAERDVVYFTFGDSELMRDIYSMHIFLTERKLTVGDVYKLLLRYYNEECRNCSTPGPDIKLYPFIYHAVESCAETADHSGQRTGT
inactive: [1] -0.027 | crizotinib -0.147 | [2] 0.013 | [3] 0.016 | duvelisib -0.005 | gandotinib -0.094 | tozasertib 0.022 | [4] 0.123 | doramapimod 0.015 | ispinesib -0.148 | bafetinib 0.166 | [5] 0.118 | nilotinib 0.004 | [6] -0.123 | dasatinib -0.162 | [7] -0.025 | [8] 0.093 | [9] -0.015 | tipifarnib -0.061 | mubritinib 0.061

PLBD1 (UniProt Q6P4A8)
Chain of UniProt Q6P4A8 (Q6P4A8 whole entry, looked up): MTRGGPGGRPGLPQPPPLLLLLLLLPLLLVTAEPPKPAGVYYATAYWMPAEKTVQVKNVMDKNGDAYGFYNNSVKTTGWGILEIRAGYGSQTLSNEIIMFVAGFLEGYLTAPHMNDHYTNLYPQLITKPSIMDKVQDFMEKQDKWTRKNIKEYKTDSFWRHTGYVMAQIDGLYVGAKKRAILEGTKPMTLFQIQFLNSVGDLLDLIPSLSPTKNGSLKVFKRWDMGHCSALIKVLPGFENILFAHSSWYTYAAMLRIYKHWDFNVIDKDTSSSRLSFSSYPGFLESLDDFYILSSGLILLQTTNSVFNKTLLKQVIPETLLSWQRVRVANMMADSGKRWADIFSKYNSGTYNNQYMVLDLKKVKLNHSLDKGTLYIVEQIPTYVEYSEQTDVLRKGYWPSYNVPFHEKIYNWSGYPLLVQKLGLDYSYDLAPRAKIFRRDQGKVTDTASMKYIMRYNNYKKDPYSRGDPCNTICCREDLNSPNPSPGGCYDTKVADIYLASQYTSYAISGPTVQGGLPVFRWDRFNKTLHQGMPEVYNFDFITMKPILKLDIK
inactive: [1] -0.01 | crizotinib -0.082 | [2] 0.009 | [3] -0.032 | duvelisib 0.01 | gandotinib 0.011 | tozasertib -0.005 | [4] -0.032 | doramapimod -0.007 | ispinesib 0.016 | bafetinib -0.143 | [5] 0 | nilotinib 0.021 | [6] -0.029 | dasatinib -0.063 | [7] -0.035 | [8] 0.041 | [9] 0.081 | tipifarnib 0.038 | mubritinib 0.052

PISD (UniProt Q9UG56)
inactive: [1] 0 | crizotinib -0.023 | [2] 0.045 | [3] -0.018 | duvelisib 0.044 | gandotinib -0.004 | tozasertib -0.025 | [4] 0.036 | doramapimod 0.006 | ispinesib 0.02 | bafetinib -0.042 | [5] -0.007 | nilotinib -0.053 | [6] -0.003 | dasatinib -0.029 | [7] 0.105 | [8] -0.068 | [9] -0.02 | tipifarnib -0.005 | mubritinib 0.103

PSMC2 (UniProt P35998)
Chain of UniProt P35998 (P35998 whole entry, looked up): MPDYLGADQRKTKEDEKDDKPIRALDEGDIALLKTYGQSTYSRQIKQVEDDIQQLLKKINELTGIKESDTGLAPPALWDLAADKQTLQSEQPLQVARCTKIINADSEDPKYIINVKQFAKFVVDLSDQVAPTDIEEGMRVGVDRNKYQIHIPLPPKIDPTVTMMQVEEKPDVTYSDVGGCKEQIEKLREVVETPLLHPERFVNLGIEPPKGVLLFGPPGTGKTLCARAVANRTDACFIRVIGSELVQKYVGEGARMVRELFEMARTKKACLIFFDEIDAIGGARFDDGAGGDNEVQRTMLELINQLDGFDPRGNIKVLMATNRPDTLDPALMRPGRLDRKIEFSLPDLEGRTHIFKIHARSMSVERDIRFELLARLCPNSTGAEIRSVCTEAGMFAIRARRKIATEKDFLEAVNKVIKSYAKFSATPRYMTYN
inactive: [1] 0.011 | crizotinib 0.003 | [2] -0.087 | [3] 0.079 | duvelisib -0.061 | gandotinib 0.027 | tozasertib 0.031 | [4] 0.014 | doramapimod 0.005 | ispinesib 0.016 | bafetinib 0.081 | [5] 0.029 | nilotinib -0.019 | [6] 0.044 | dasatinib 0.034 | [7] -0.018 | [8] -0.126 | [9] -0.013 | tipifarnib 0.113 | mubritinib -0.031

PTGR2 (UniProt Q8N8N7)
inactive: [1] 0.097 | crizotinib -0.075 | [2] 0.045 | [3] 0.112 | duvelisib 0.049 | gandotinib 0.192 | tozasertib 0 | [4] -0.185 | doramapimod 0.223 | ispinesib 0.013 | bafetinib 0.084 | [5] -0.151 | nilotinib 0.003 | [6] -0.215 | dasatinib -0.025 | [7] 0.07 | [8] 0.112 | tipifarnib 0.184 | mubritinib -0.066
active: [9] 0.485

PIR (UniProt O00625)
Chain of UniProt O00625 (O00625 whole entry, looked up): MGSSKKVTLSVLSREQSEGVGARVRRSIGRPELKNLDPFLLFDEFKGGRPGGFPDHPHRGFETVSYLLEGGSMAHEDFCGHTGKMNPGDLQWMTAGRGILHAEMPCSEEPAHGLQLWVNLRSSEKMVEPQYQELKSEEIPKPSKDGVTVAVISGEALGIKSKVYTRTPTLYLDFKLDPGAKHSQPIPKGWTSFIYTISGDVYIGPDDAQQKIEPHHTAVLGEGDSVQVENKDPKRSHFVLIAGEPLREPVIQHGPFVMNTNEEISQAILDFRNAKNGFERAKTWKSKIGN
inactive: [1] 0.004 | crizotinib 0.042 | [2] 0.019 | [3] -0.085 | duvelisib 0.013 | gandotinib 0.048 | tozasertib 0.027 | [4] 0.057 | doramapimod 0.095 | ispinesib 0.045 | bafetinib -0.073 | [5] 0.001 | nilotinib 0.009 | [6] -0.006 | dasatinib -0.044 | [7] -0.014 | [8] -0.003 | [9] 0.028 | tipifarnib -0.069 | mubritinib 0.11

QRSL1 (UniProt Q9H0R6)
inactive: [1] 0.046 | crizotinib -0.04 | [3] -0.023 | duvelisib 0.033 | gandotinib 0.082 | tozasertib -0.025 | [4] 0.024 | doramapimod -0.015 | ispinesib -0.049 | bafetinib -0.036 | [5] 0.048 | nilotinib -0.041 | [6] -0.028 | dasatinib -0.171 | [7] 0.045 | [8] 0.037 | [9] 0.024 | tipifarnib 0.002 | mubritinib -0.102
active: [2] 0.212

PDCD6 (UniProt O75340)
Chain of UniProt O75340 (O75340 whole entry, looked up): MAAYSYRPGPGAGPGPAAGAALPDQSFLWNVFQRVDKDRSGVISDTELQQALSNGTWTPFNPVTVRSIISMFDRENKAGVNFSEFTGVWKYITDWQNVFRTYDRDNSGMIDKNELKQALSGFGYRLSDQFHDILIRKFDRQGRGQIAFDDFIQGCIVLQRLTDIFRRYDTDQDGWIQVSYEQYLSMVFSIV
inactive: [1] 0.029 | crizotinib -0.047 | [2] 0.051 | [3] -0.021 | duvelisib 0.03 | gandotinib -0.056 | tozasertib 0.05 | [4] 0.038 | doramapimod 0.002 | ispinesib -0.045 | bafetinib -0.11 | [5] -0.005 | nilotinib -0.071 | [6] 0.042 | dasatinib -0.021 | [7] -0.026 | [8] 0.027 | [9] 0.022 | tipifarnib -0.034 | mubritinib 0.009

PPP2R5C isoform 4 (UniProt Q13362)
Chain of UniProt Q13362 (Q13362 whole entry, looked up): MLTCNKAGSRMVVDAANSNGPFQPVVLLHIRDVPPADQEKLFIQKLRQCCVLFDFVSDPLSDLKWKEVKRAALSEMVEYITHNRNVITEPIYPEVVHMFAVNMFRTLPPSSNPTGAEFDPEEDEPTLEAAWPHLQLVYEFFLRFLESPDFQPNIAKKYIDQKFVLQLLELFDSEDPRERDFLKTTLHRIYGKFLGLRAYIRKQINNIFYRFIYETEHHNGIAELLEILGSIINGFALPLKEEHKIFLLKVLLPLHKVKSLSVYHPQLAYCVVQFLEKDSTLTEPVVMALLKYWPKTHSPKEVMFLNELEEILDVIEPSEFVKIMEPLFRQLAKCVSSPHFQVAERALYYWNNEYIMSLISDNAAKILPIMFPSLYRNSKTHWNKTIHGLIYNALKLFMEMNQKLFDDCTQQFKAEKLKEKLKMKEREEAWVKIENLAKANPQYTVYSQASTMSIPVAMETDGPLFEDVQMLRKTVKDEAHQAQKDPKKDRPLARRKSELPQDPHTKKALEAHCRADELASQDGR
inactive: [1] 0.031 | crizotinib -0.021 | [2] -0.177 | [3] 0.029 | duvelisib 0.066 | gandotinib -0.011 | tozasertib -0.055 | [4] -0.01 | doramapimod -0.06 | ispinesib -0.036 | bafetinib -0.032 | [5] -0.019 | nilotinib -0.05 | [6] -0.025 | dasatinib -0.058 | [7] -0.008 | [8] 0.037 | [9] 0.052 | tipifarnib -0.093 | mubritinib 0.095
